# Measured values reported in the supplement of paper PMC11732987, “Enantioselective OTUD7B fragment discovery through chemoproteomics screening and high-throughput optimisation” (Communications Chemistry, 2025).
# Values without a mark were called inactive.
# Experiments:
# Experiment in all cases: log2 ratio of Biotin-Ahx-Ub-VS probe labelling (fragment/DMSO); higher = less target engagement (more negative = stronger competition), active = hit call of the paper (q ≤ 0.05, log2 ratio ≤ -1)
# Conditions in all cases: compound concentration: 200 uM; treatment time: 3 h
# ALG13 = molecular target: T1, ALG13 (UniProt Q9NP73)
# T1 sequence (whole entry): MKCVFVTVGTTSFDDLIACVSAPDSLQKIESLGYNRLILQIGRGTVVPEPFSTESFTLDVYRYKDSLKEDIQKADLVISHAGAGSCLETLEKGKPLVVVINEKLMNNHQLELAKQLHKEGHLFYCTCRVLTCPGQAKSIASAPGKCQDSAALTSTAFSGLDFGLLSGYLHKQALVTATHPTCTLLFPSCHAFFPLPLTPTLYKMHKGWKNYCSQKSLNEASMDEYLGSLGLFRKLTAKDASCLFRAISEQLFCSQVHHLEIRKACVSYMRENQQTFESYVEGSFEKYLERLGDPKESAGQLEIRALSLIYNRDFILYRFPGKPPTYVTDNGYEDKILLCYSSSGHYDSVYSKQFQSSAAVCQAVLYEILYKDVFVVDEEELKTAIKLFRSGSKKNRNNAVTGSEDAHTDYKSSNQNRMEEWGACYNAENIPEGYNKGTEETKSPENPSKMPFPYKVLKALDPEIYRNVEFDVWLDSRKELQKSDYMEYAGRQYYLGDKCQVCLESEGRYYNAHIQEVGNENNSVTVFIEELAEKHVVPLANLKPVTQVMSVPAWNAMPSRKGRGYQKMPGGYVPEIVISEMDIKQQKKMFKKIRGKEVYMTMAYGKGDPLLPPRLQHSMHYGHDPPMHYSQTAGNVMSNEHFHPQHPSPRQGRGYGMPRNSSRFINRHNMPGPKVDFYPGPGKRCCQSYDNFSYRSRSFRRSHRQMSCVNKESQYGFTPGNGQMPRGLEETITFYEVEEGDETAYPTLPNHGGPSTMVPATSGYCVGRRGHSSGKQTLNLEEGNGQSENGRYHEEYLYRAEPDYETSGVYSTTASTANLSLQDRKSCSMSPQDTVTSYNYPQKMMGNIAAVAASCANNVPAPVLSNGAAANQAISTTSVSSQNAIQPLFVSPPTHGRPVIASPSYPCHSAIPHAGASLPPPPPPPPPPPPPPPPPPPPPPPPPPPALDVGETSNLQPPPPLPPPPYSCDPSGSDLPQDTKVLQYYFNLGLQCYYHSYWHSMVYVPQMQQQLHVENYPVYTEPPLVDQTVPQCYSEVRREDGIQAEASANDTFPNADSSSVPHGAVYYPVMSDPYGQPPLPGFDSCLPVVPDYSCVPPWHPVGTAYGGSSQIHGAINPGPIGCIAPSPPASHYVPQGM
# How it was run: (§1)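 Each value is an average log2 ratio of fragment to vehicle, tested by unpaired t-test. The underlying Spectronaut label-free quantities were global-median-normalised, and only proteins with ≥2 unique peptides were included. Triplicate HEK293T lysate samples (495 µg) were exposed to fragment at 200 µM or vehicle for 3 h, then to Biotin-Ahx-Ub-VS at 0.5 µM final for 1 h, before NeutrAvidin enrichment of labelled DUBs, LysC and trypsin digestion, and diaPASEF LC-MS/MS.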
# ATXN3 = ATXN3 (UniProt P54252)
# Chain of ATXN3 (P54252 whole entry): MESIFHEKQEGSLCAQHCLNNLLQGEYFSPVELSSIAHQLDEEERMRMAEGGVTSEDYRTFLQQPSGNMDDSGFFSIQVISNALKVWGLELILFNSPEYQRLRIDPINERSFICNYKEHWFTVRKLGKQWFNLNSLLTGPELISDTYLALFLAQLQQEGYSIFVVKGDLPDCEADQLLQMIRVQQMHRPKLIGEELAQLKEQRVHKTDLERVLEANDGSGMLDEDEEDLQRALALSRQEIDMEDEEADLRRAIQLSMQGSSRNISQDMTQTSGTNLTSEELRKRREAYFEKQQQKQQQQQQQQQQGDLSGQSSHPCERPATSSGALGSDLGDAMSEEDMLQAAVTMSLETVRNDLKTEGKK
# How it was run: as §1
# BAP1 = molecular target: T2, BAP1 (UniProt Q92560)
# T2 sequence (whole entry): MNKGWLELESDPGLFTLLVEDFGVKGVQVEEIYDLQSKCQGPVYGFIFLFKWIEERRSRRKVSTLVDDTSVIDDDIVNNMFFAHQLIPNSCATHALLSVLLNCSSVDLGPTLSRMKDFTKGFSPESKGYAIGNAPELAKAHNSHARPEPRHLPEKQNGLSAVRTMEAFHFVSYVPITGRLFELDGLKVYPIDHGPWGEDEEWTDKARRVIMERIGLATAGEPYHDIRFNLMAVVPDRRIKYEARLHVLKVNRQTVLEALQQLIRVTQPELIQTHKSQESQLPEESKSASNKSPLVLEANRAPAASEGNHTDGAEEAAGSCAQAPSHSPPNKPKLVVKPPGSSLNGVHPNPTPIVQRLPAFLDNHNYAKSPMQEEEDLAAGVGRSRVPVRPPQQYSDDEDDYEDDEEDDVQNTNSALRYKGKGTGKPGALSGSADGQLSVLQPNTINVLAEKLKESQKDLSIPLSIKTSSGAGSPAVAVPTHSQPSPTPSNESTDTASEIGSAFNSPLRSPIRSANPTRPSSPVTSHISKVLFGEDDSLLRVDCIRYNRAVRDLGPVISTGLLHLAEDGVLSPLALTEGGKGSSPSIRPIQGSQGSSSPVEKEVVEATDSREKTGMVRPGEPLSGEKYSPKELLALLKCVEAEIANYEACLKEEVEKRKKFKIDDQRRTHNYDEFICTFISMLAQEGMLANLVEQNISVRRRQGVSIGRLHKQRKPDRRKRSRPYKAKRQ
# How it was run: as §1
# EIF3F = EIF3F (UniProt O00303)
# Chain of EIF3F (O00303 whole entry): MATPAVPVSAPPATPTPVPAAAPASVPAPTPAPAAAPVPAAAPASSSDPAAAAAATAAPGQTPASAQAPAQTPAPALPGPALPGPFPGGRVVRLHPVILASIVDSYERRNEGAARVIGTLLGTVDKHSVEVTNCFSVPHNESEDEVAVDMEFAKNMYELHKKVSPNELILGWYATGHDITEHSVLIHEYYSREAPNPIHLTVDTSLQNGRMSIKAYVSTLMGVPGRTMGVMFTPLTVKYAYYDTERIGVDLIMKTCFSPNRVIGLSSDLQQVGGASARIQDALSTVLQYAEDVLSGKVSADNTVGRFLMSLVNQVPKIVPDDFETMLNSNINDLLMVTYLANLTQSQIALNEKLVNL
# How it was run: as §1
# EIF3H = EIF3H (UniProt O15372)
# Chain of EIF3H (O15372 whole entry): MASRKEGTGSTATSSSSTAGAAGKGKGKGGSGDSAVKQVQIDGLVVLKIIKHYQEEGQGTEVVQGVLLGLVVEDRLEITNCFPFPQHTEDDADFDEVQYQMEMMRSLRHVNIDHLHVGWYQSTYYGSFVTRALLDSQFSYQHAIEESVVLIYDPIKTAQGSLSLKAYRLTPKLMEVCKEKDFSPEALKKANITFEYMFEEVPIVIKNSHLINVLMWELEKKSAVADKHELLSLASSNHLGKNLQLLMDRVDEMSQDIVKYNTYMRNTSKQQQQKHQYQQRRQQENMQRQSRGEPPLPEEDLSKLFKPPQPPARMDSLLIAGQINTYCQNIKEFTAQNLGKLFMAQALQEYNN
# How it was run: as §1
# FAM105A = molecular target: T3, FAM105A (UniProt Q9NUU6)
# T3 sequence (whole entry): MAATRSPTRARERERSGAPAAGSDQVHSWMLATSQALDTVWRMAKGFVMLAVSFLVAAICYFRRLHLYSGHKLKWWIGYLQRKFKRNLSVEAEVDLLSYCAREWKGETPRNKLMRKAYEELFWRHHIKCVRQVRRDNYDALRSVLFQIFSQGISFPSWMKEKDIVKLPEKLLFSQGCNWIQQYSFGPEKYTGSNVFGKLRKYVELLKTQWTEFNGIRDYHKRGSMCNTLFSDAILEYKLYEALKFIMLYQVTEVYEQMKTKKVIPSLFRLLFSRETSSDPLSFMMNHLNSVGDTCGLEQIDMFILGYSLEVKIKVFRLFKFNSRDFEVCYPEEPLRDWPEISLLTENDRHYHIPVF
# How it was run: as §1
# OTUB1 = OTUB1 (UniProt Q96FW1)
# Chain of OTUB1 (Q96FW1 whole entry): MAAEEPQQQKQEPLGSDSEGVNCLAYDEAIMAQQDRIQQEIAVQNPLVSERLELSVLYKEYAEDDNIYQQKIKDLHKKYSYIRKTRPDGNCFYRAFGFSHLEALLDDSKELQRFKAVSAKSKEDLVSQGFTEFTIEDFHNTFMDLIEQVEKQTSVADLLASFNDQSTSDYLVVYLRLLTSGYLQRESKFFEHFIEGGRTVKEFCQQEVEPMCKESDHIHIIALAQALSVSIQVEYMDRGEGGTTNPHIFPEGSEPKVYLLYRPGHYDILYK
# How it was run: as §1
# OTUD4 = molecular target: T4, OTUD4 (UniProt Q01804)
# T4 sequence (whole entry): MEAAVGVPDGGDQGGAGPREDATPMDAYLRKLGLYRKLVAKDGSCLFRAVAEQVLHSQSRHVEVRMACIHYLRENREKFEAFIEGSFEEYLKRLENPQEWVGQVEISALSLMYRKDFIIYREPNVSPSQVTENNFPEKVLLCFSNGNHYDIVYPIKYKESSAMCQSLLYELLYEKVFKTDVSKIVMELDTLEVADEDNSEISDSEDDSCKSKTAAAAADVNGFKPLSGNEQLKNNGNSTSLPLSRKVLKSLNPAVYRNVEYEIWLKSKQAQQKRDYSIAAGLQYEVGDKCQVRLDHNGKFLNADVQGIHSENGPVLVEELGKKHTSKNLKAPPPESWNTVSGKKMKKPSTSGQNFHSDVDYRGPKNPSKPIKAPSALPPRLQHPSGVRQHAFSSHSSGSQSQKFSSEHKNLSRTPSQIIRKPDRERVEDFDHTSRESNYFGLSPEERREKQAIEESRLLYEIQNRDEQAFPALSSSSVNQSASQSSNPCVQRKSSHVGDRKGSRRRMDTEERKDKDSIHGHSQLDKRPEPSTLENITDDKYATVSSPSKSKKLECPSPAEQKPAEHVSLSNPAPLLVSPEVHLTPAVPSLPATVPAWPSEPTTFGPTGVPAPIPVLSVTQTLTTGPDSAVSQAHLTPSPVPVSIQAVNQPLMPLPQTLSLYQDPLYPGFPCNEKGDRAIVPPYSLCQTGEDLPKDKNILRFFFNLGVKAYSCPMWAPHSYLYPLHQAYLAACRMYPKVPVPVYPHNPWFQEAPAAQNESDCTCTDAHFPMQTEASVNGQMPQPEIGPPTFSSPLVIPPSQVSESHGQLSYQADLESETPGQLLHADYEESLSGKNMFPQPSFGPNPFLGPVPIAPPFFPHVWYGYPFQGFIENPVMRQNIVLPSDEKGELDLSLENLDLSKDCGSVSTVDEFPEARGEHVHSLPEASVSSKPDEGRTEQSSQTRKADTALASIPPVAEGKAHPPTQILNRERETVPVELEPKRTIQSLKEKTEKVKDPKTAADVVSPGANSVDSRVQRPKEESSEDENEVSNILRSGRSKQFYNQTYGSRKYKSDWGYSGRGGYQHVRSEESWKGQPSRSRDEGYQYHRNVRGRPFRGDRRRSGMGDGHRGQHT
# How it was run: as §1
# OTUD5 = molecular target: T5, OTUD5 (UniProt Q96G74)
# T5 sequence (whole entry): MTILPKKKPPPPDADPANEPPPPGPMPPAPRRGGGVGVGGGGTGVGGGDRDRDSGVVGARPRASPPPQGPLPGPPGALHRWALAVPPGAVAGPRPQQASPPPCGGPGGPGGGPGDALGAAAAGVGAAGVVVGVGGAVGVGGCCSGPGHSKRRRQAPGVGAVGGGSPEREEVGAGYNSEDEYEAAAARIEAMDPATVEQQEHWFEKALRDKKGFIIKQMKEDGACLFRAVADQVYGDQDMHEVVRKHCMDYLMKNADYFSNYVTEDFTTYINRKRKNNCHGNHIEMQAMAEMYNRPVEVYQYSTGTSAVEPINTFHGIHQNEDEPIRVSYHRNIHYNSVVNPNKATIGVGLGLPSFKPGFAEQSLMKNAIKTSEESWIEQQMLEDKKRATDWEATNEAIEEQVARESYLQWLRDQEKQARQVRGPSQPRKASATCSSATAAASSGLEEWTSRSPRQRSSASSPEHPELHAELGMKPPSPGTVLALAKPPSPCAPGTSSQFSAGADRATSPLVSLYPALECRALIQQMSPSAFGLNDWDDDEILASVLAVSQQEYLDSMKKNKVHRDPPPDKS
# How it was run: as §1
SMILES,log2 ratio of Biotin-Ahx-Ub-VS probe labelling (ALG13),log2 ratio of Biotin-Ahx-Ub-VS probe labelling (ATXN3),log2 ratio of Biotin-Ahx-Ub-VS probe labelling (BAP1),log2 ratio of Biotin-Ahx-Ub-VS probe labelling (EIF3F),log2 ratio of Biotin-Ahx-Ub-VS probe labelling (EIF3H),log2 ratio of Biotin-Ahx-Ub-VS probe labelling (FAM105A),log2 ratio of Biotin-Ahx-Ub-VS probe labelling (OTUB1),log2 ratio of Biotin-Ahx-Ub-VS probe labelling (OTUD4),log2 ratio of Biotin-Ahx-Ub-VS probe labelling (OTUD5)
O=C(CCl)N(C1=CCCCC1)C1CC1,0.101,-0.0892,-0.204,-0.311,0.314,0.173,-0.159,0.037,-0.182
O=C(CCl)NCc1ccc(Cl)cc1,0.0638,-0.168,-2.74 (active),0.0714,-0.105,-0.347,0.0283,0.0745,-0.00631
O=C(CCl)N1CCC(S(=O)(=O)c2ccc(F)cc2)CC1,-0.536,-0.72,-1.46 (active),-0.133,0.256,-0.39,0.147,-0.273,-0.457
Cc1ncsc1CCNC(=O)CCl,-1.18 (active),0.0484,-0.27,0.501,0.195,0.185,0.885,-0.271,0.163
Cc1cccc(N2CCC(NC(=O)CCl)C2=O)c1 (stereo not given),-0.354,-0.569,-4.17 (active),-0.331,0.306,0.111,-0.325,-0.412,-0.338
Cc1n[nH]c(=O)c2c(NC(=O)CCl)oc(C)c12,0.211,0.117,0.169,0.173,0.156,-0.0353,0.329,0.0677,-0.187
Cl.Cn1cnc2cc(CNC(=O)CCl)ccc21,0.056,-0.239,-2.15 (active),-0.304,0.311,-0.318,0.0608,-0.0323,-0.121
Cc1ccc(C)c(NC(=O)CCl)c1,0.0947,-0.548,-3.51 (active),-0.246,0.0185,-0.0979,-0.23,-0.598,-0.833
O=C(CCl)NCCc1ccc2c(c1)OCCO2,-0.0432,-0.16,-1.7 (active),-0.184,0.186,0.307,-0.173,-0.539,-0.693
O=C(CCl)N1CC2(CCOCC2)C1,-0.597,-0.356,-0.382,0.0073,0.061,-0.00776,-0.183,-0.122,-0.493
O=C(CCl)NC1CCC2(CC1)OCCO2,0.0856,-0.347,-0.944,-0.268,0.0155,0.137,-0.114,-0.376,-0.414
O=C(CN1CCN(C(=O)CCl)CC1)Nc1cccc(F)c1,-0.606,-0.412,-0.967,-0.00546,0.149,0.21,-0.291,-0.422,-0.511
CC(NC(=O)CCl)c1noc(Cc2ccccc2)n1 (stereo not given),0.107,-0.275,-2.73 (active),-0.25,-0.398,-0.027,0.0412,-0.692,-0.271
Cc1ccc(C(=O)NCCNC(=O)CCl)cc1,-0.0475,-0.159,-1.49 (active),-0.13,-0.101,-0.349,-0.162,-0.371,-0.264
O=C(CCl)N1CCOC(c2cccc(F)c2)C1 (stereo not given),-0.261,-2.59 (active),-1.09 (active),-0.0524,0.265,-0.167,-0.175,-0.803,-0.491
Cc1cccc(C(CNC(=O)CCl)N2CCOCC2)c1.Cl (stereo not given),-0.0491,0.0164,-0.497,0.0302,0.267,-0.778,-0.156,-0.199,-0.241
CC1CN(c2ccc(NC(=O)CCl)cc2)CC(C)O1 (stereo not given),-0.442,-0.412,-2.48 (active),-0.0748,0.0832,0.115,0.133,-0.357,-0.371
Cc1ccc(CC(CO)CNC(=O)CCl)cc1 (stereo not given),-0.289,-0.385,-3.74 (active),0.0794,0.139,0.442,-0.0508,-0.858,-0.455
O=C(CCl)NCCc1ccc(F)cc1,-0.037,-0.166,-1.07 (active),0.0338,0.194,-0.364,-0.291,-0.143,-0.544
CC1(NC(=O)CCl)CCS(=O)(=O)C1 (stereo not given),-0.0745,-0.753,-1.37 (active),-0.345,0.186,0.0573,-0.246,-0.934,-0.673
